Measurements from the supplement of paper PMC6992640.
± gives the standard deviation of the averaged measurements.

Assays:
Assay in all cases: cell viability (% of vehicle); higher = less cytotoxic
HCI01 [1] = cells of a triple-negative basal-like breast cancer xenograft; conditions: 1 µM; 72 h
UCD52 [2] = cells of a triple-negative basal-like breast cancer xenograft; conditions: 1 µM; 72 h
WHIM2 [3] = cells of a triple-negative basal-like breast cancer xenograft; conditions: 1 µM; 72 h
WHIM30 [4] = cells of a triple-negative basal-like breast cancer xenograft; conditions: 1 µM; 72 h
HCI01 [5] = conditions: 10 µM; 72 h
HCI03 = cells of an ER-positive luminal breast cancer xenograft; conditions: 10 µM; 72 h
HCI09 = cells of a triple-negative luminal androgen receptor type breast cancer xenograft; conditions: 10 µM; 72 h
HCI11 = cells of an ER-positive luminal breast cancer xenograft; conditions: 10 µM; 72 h
HCI13 = cells of an ER-positive luminal breast cancer xenograft; conditions: 10 µM; 72 h
HCI16 = cells of a triple-negative basal-like breast cancer xenograft; conditions: 10 µM; 72 h
UCD52 [6] = conditions: 10 µM; 72 h
WHIM2 [7] = conditions: 10 µM; 72 h
WHIM30 [8] = conditions: 10 µM; 72 h

SMILES | cell viability (HCI01 [1]) | cell viability (UCD52 [2]) | cell viability (WHIM2 [3]) | cell viability (WHIM30 [4]) | cell viability (HCI01 [5]) | cell viability (HCI03) | cell viability (HCI09) | cell viability (HCI11) | cell viability (HCI13) | cell viability (HCI16) | cell viability (UCD52 [6]) | cell viability (WHIM2 [7]) | cell viability (WHIM30 [8])
CC(C)N=c1cc2n(-c3ccc(Cl)cc3)c3ccccc3nc-2cc1Nc1ccc(Cl)cc1 [Clofazimine] | 88.1 | 84.9 | 90.3 | 80.2 | 54.8 ± 28 | 83.9 | 38.8 ± 13 | 88.8 | 43.6 ± 9.1 | 77.6 | 44.2 ± 1.7 | 53.1 ± 15 | 68.8 ± 6.1
CCCCc1oc2ccccc2c1C(=O)c1cc(I)c(OCCN(CC)CC)c(I)c1.Cl [Amiodarone HCl] | 96.6 | 101 | 94.7 | 98.4 | 69.5 ± 16 | 54.7 | 32.8 ± 9.1 | 75 | 36.2 ± 4 | 60 | 40.7 ± 7.3 | 37 ± 6 | 83.1 ± 5.7
Clc1ccc(C(Cn2ccnc2)OCc2ccsc2Cl)c(Cl)c1 (stereo unspecified) [Tioconazole] | 98.7 | 104 | 111 | 90.1 | 115 ± 63 | 110 | 40.7 ± 32 | 92.1 | 50.1 ± 3.6 | 119 | 60.2 ± 8.4 | 35.8 ± 5.1 | 100 ± 2.3
COc1cc2nccc(Oc3ccc(NC(=O)Nc4cc(C)on4)c(Cl)c3)c2cc1OC [Tivozanib (AV-951)] | 91 | 61.4 | 94.3 | 85.1 | 85.4 ± 37 | 80 | 67 ± 50 | 75.1 | 60.9 ± 7.7 | 69.7 | 81.1 ± 22 | 61.7 ± 18 | 57.6 ± 2.1
CN(C)c1ccc(O)c2c1CC1CC3C(N(C)C)C(=O)C(C(N)=O)=C(O)C3(O)C(=O)C1=C2O.Cl (stereo unspecified) [Minocycline HCl] | 103 | 100 | 91.2 | 102 | 68.2 ± 8.5 | 59.2 | 55.8 ± 58 | 52.6 | 78.7 ± 12 | 96.5 | 70.7 ± 4.3 | 82.8 ± 14 | 81.8 ± 11
CC(C)(C)NC(=O)C1CC2CCCCC2CN1CC(O)C(Cc1ccccc1)NC(=O)C(CC(N)=O)NC(=O)c1ccc2ccccc2n1.CS(=O)(=O)O (stereo unspecified) [Saquinavir mesylate] | 96.9 | 89.5 | 105 | 99.4 | 101 ± 20 | 104 | 57.7 ± 51 | 95.3 | 38.63 ± 0.17 | 63.8 | 50.4 ± 0.71 | 36.3 ± 2.6 | 103 ± 3.5
COc1ccc2cc1Oc1ccc(cc1)CC1c3c(cc4c(c3Oc3cc5c(cc3OC)CCN(C)C5C2)OCO4)CCN1C (stereo unspecified) [Cepharanthine] | 86.1 | 52.9 | 80.7 | 60.6 | 57.1 ± 12 | 64.3 | 26.6 ± 5.9 | 73.5 | 159 ± 37 | 170 | 36.2 ± 1.8 | 64.7 ± 8.1 | 94.3 ± 9.8
Br.Cc1ccc(Sc2ccccc2N2CCNCC2)c(C)c1 | 113 | 71.2 | 102 | 80.6 | 28 ± 3 | 44.4 | 17.5 ± 4 | 76.7 | 39.1 ± 6.4 | 35.3 | 23.6 ± 4.2 | 33.9 ± 14 | 26.9 ± 4.6
CC(=O)c1cc2c(o1)C(=O)c1ccccc1C2=O [Napabucasin] | 30.1 | 29.6 | 50.3 | 33.9 | 54.9 ± 23 | 54.2 | 29.1 ± 9.1 | 21.8 | 46.9 ± 9.2 | 58.7 | 40.3 ± 7.5 | 72.4 ± 12 | 45.1 ± 7.3
Cc1nc(NC(=O)N2CCCC2C(N)=O)sc1-c1ccnc(C(C)(C)C(F)(F)F)c1 (stereo unspecified) | 74 | 64.7 | 54.9 | 83.3 | 85.7 ± 9.2 | 45.8 | 28.8 ± 5.1 | 75.9 | 44.2 ± 6.9 | 93.6 | 38.5 ± 2.5 | 65.6 ± 19 | 65.9 ± 2
CNCCC(Oc1ccc(C(F)(F)F)cc1)c1ccccc1.Cl (stereo unspecified) [Fluoxetine HCl] | 91.1 | 75.6 | 99.1 | 84.1 | 98.1 ± 5 | 98.4 | 84.6 ± 29 | 75.2 | 104 ± 12 | 58.6 | 47.8 ± 1.9 | 44.9 ± 6 | 65.9 ± 10
COc1cc(Nc2ncc(F)c(Nc3ccc4c(n3)N(COP(=O)(O)O)C(=O)C(C)(C)O4)n2)cc(OC)c1OC [Fostamatinib (R788)] | 116 | 92.3 | 79 | 112 | 88.3 ± 8.6 | 102 | 87.2 ± 7 | 61 | 74.5 ± 1 | 65 | 55.7 ± 3.7 | 58.1 ± 4.2 | 86.6 ± 6.6
Cc1cn(-c2cc(NC(=O)c3ccc(C)c(Nc4nccc(-c5cccnc5)n4)c3)cc(C(F)(F)F)c2)cn1 [Nilotinib(AMN-107)] | 78.2 | 77.5 | 88 | 75.3 | 105 ± 61 | 79.8 | 90.1 ± 21 | 76.6 | 91.3 ± 13 | 92.1 | 47.83 ± 0.22 | 69.1 ± 7.7 | 75 ± 2.3
CC(C)(C)c1ccc(C(=O)CCCN2CCC(OC(c3ccccc3)c3ccccc3)CC2)cc1 [Ebastine] | 94.4 | 87.5 | 107 | 83.4 | 83.8 ± 57 | 70.2 | 53.2 ± 39 | 81.2 | 31.9 ± 3.6 | 77.5 | 52.1 ± 4.6 | 52.3 ± 7.3 | 78.2 ± 9.7
CC[C@H](C)[C@H]1O[C@]2(CC[C@@H]1C)C[C@@H]1C[C@@H](C/C=C(\C)[C@@H](O[C@H]3C[C@H](OC)[C@@H](O[C@H]4C[C@H](OC)[C@@H](O)[C@H](C)O4)[C@H](C)O3)[C@@H](C)/C=C/C=C3\CO[C@@H]4[C@H](O)C(C)=C[C@@H](C(=O)O1)[C@]34O)O2 [Ivermectin] | 90.6 | 57.6 | 86.6 | 73.3 | 38.3 ± 8 | 81.2 | 20 ± 3.4 | 81 | 37.6 ± 8.1 | 82.9 | 76.3 ± 3 | 40.5 ± 7.1 | 36.2 ± 3
COc1cc2nccc(Oc3ccc(NC(=O)C4(C(=O)Nc5ccc(F)cc5)CC4)cc3)c2cc1OC.O=C(O)CC(O)C(=O)O [Cabozantinib malate (XL184)] | 92.9 | 93.9 | 90.8 | 84.4 | 88.7 ± 13 | 45.4 | 58.2 ± 4.8 | 44 | 85.1 ± 15 | 63.4 | 34.5 ± 3.2 | 105 ± 6.6 | 56 ± 1.8
CC(C)CC(NC(=O)C(NC(=O)c1cccc(-c2ccccc2)n1)C(C)O)B(O)O (stereo unspecified) | 55.2 | 25 | 132 | 22.5 | 76.8 ± 10 | 93.4 | 15.8 ± 2 | 171 | 40.5 ± 10 | 82.8 | 66 ± 0.77 | 42.8 ± 3.3 | 93.3 ± 3.5
